Source: PubChem BioAssay (Tox21)
Records with an inconclusive call do not appear. A call without a number means that no potency is given here. Calls of active or inactive are those of the source. The call rests on the fitted dose curve; in most records, active means well fitted cell-killing curve with a large enough effect in the repeat runs; inconclusive means weak or mixed curves, or effect the other way; inactive means flat fitted curve, though single readings scatter.

assay: qHTS RealTime-Glo MT Cell Viability Assay in HepG2 cells - 0 hour (AID 1224889); details: RealTime-Glo luminescence; series mostly up to 76.8 µM; activity change, negative = cytotoxicity: at the top concentration; further: nearly all actives have a fitted effect of over 50% in size
Source text: U.S. Tox21 Program National Center for Advancing Translational Sciences [NCATS] NIH Chemical Genomics Center [NCGC] U.S. Environmental Protection Agency [EPA] National Institutes of Environmental Health Sciences [NIEHS] National Toxicology Program [NTP] U.S. Food and Drug Administration [FDA] Tox21 Assay Overview: Measure of cell viability is critical in the cell-base assay. Analysis of cell viability is necessary for the characterization of cell responses to cytotoxic drugs and environmental stress. A RealTime-Glo MT Cell Viability Assay to monitor cell viability in real time of continues cell culture during 40 hours of compound treatment was used to screen Tox21 10K library compounds in HepG2 cells. The RealTime-Glo MT Cell Viability Assay is a nonlytic, homogeneous, bioluminescent method to measure cell viability in real time using a simple, plate-based method. The assay involves adding NanoLuc luciferase and a cell-permeant prosubstrate to cells in culture. Viable cells reduce the proprietary prosubstrate to generate a substrate for NanoLuc luciferase. This substrate diffuses from cells into the surrounding culture medium, where it is rapidly used by the NanoLuc Enzyme to produce a luminescent signal. The signal correlates with the number of viable cells, making the assay well suited for cytotoxicity studies.
Tox21 Assay Protocol Summary: The mixture of HepG2 cell suspension and reagents were dispensed at 600cells/6 ul/well in 1536-well tissue culture treated black solid bottom plates using a Multidrop dispenser. After the assay plates were incubated at a 37 C/5% CO2 incubator for 5 hours, 23 nL of compounds dissolved in DMSO, positive and negative controls was transferred to the assay plate by a pintool work station. The plates were incubated at 37 C for 40 hours. The luminescence intensity were measured at 0h, 8h, 16h, 24h, 32h and 40h time points using ViewLux plate reader during compound treatment.

**Q.** For `CCOP(=O)(OCC)OCC`, which Potency is on record?
**A.** inactive

**Q.** For `Clc1ccc(C(Cl)(Cl)Cl)cc1`, which Potency is on record?
**A.** inactive

**Q.** For `COP(=S)(OC)Oc1ccc(Sc2ccc(OP(=S)(OC)OC)cc2)cc1`, which Potency is on record?
**A.** inactive

**Q.** Which Potency does the source give for `Cn1c(-c2ccccc2)cc(-c2ccccc2)[n+]1C` here?
**A.** inactive

**Q.** With `N#Cc1c(Cl)c(Cl)c(Cl)c(C#N)c1Cl` as the compound, how does the Potency read?
**A.** inactive

**Q.** With `O=[N+]([O-])c1ccc(Nc2ccccc2)cc1` as the compound, how does the Potency read?
**A.** inactive

**Q.** With `N#Cc1cccnc1` as the compound, how does the Potency read?
**A.** inactive

**Q.** Which Potency does the source give for `C[C@]12CC[C@H]3[C@@H](CCC4=CC(=O)CC[C@@H]43)[C@@H]1CC[C@@H]2O` here?
**A.** inactive

**Q.** With `CC1CC(=O)O1` (stereo not given) as the compound, how does the Potency read?
**A.** inactive

**Q.** With `COc1ccc(CO)cc1` as the compound, how does the Potency read?
**A.** inactive

**Q.** Which Potency does the source give for `CCOS(=O)(=O)OCC` here?
**A.** inactive

**Q.** Which “activity change, negative = cytotoxicity” value does the source give for `OC(c1ccc(Cl)cc1)(c1cncnc1)c1ccccc1Cl` (stereo not given) here?
**A.** -25.7% (inactive)

**Q.** Which Potency does the source give for `CC1(C)Cc2cccc(O)c2O1` here?
**A.** inactive

**Q.** With `O=[N+]([O-])/N=C1\NCCN1Cc1ccc(Cl)nc1` as the compound, how does the Potency read?
**A.** inactive

**Q.** With `CCOC(=O)c1ccccc1N` as the compound, how does the Potency read?
**A.** inactive

**Q.** Which Potency does the source give for `CC1=C(C(=O)Nc2ccccc2)SCCO1` here?
**A.** inactive

**Q.** For `CCNc1nc(Cl)nc(NC(C)(C)C#N)n1`, which Potency is on record?
**A.** inactive

**Q.** With `CNC(=O)CSP(=S)(OC)OC` as the compound, how does the Potency read?
**A.** inactive

**Q.** With `CCCCCCCCCc1ccc(O)cc1` as the compound, how does the Potency read?
**A.** inactive

**Q.** For `CC(C)=CC1C(C(=O)OCc2cccc(Oc3ccccc3)c2)C1(C)C` (stereo not given), which Potency is on record?
**A.** inactive

**Q.** Which Potency does the source give for `CCCCOCC1CO1` (stereo not given) here?
**A.** inactive

**Q.** With `O=NN1CCOCC1` as the compound, how does the Potency read?
**A.** inactive

**Q.** Which Potency does the source give for `O=C(O)c1nn(Cc2ccc(Cl)cc2Cl)c2ccccc12` here?
**A.** inactive

**Q.** Which Potency does the source give for `CSc1nc(NC(C)C)nc(NC(C)C)n1` here?
**A.** inactive

**Q.** For `CNC(=O)Oc1cccc2c1OC(C)(C)C2`, which Potency is on record?
**A.** inactive

**Q.** With `O=NN(c1ccccc1)c1ccccc1` as the compound, how does the Potency read?
**A.** inactive

**Q.** For `ClCc1ccccn1`, which Potency is on record?
**A.** inactive

**Q.** Which Potency does the source give for `Oc1ccc(Cl)cc1Cl` here?
**A.** inactive

**Q.** For `COc1ccc(O)c(C(C)(C)C)c1`, which Potency is on record?
**A.** inactive

**Q.** Which “activity change, negative = cytotoxicity” value does the source give for `C=CC(Cl)CCl` (stereo not given) here?
**A.** -0.0946% (inactive)

**Q.** Which Potency does the source give for `CCC1(c2ccc(N)cc2)CCC(=O)NC1=O` (stereo not given) here?
**A.** inactive

**Q.** With `CC(O)CN(CC(C)O)CC(C)O` (stereo not given) as the compound, how does the Potency read?
**A.** inactive

**Q.** With `COC(=O)Nc1nc2ccccc2[nH]1` as the compound, how does the Potency read?
**A.** inactive

**Q.** With `CCC/C=N/O` as the compound, how does the Potency read?
**A.** inactive

**Q.** For `Clc1ccccc1-c1nnc(-c2ccccc2Cl)nn1`, which Potency is on record?
**A.** inactive

**Q.** Which Potency does the source give for `NC(=O)CN1CCCC1=O` here?
**A.** inactive

**Q.** For `ClC(Cl)(Cl)Br`, which Potency is on record?
**A.** inactive

**Q.** Which Potency does the source give for `S=c1[nH]c2ccccc2[nH]1` here?
**A.** inactive

**Q.** With `NN=C(N)N` as the compound, how does the Potency read?
**A.** inactive

**Q.** Which Potency does the source give for `N#CCCCCC#N` here?
**A.** inactive
